Common to all, as to experiment: NCI-60 one-dose screen, 48 h (100 = growth as untreated, 0 = no growth, -100 = all killed)
What all share (settings): 10 µM unless noted

In assay [1] the test system is T-47D breast.
In assay [2] the test system is BT-549 breast.
Assay [3] concerns MDA-MB-435 melanoma.
Assay [4] relates to SW-620 colon.
Assay [5] has as its system MCF7 breast.
For assay [6], the system named is HCT-116 colon.
For assay [7], the system named is HCC-2998 colon.
Assay [8] relates to KM12 colon.
Assay [9] concerns MDA-MB-468 breast.

Several values for one entry are separate records, joined by “and”; a condition that tells them apart may be missing. Equal entries are not always repeated. The panel holds about 83,000 compounds, 20% with a hit somewhere; the sample as a whole holds those more often.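 Negative percent growth values reflect cell death: -40 means 40% of the cells present at the start died, and -100 means all died.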 Unmarked numbers belong to inactive results. Activity calls are given as the source filed them. How the source made its calls: active means growth percent below 10; inactive means the rest.

As for `COc1c(B(O)O)cc(F)cc1-c1nc2c(F)cc3[nH]ncc3c2c2c1CCCC2`, the growth in assay [1] is 33.7%; in [2], -62.2% (active); in assay [3], 31%; in assay [4] it was 0.792% (active); in [5] it was -2.86% (active); in assay [6], 4.76% (active). The growth in assay [7] is 20.1%; in [8] it was 7.55% (active); in assay [9] it was -11% (active).

Regarding `CC[C@]12C=CCN3CC[C@]4(C(=C(C(=O)OC)C1)Nc1cc(OC)c([C@@H]5[C@H]6O[C@H]6[C@@]6(CC)CC(C(=O)OC)=C7Nc8cc(OC)ccc8[C@@]78CCN5[C@@H]68)cc14)[C@@H]32`, the growth was 25.7% in assay [1]; 62.8% in [2]; 57.6% in [3]; 50.4% in assay [4]; 17.2% in assay [5]; 20.5% in [6]. Besides, the growth in assay [7] was 112%; in [8], 49.6%; in assay [9], 28.9%.

As to `Cc1cccc(C)c1Nc1nnc(-c2c[nH]c3ccccc23)o1`, the growth in assay [1] was 87.1%; in assay [2], 105%; in assay [3] it was 103%; in assay [4], 99.5%; in assay [5], 83.4%; in [6] it was 100%. Also, the growth in [7] is 119%; in assay [8] it was 102%; in assay [9], 93.2%.

`CC(=O)Nc1cccc(-n2c(COc3ccc(I)cc3)nc3ccccc32)c1`: the growth in [1] is 54.6% and 107%; in assay [2], 96.9% and 110%; in assay [3] it was 97.7% and 108%; in assay [4], 96.6% and 108%; in assay [5] it was 74.7% and 103%; in [6] it was 80.4% and 104%. Also, the growth in assay [7] was 118% and 119%; in assay [8] it was 94.7% and 98.5%; in assay [9], 78.7% and 111%.

Take `COc1ccc(-c2nnc3c(/C=C/c4ccc(Br)cc4)nc4ccccc4n23)cc1`: the growth was 64.2% in [1]; 9.42% (active) in assay [2]; 28.9% in [3]; -10% (active) in [4]; 0% (active) in assay [5]; -53.8% (active) in [6]. Besides, the growth was 87.7% in assay [7], 85.2% in assay [8] and 32.7% in [9].

Consider `O=c1ccc(Cn2c(C(F)(F)F)cc3c(Cl)ncnc32)c[nH]1`, for which the growth in [1] is 75.7%; in [2], 4.61% (active); in assay [3] it was 25.5%; in [4], 32.5%; in assay [5], 82.4%; in [6] it was 19.5%. Further, the growth is 40.4% in assay [7], 105% in assay [8] and 37.2% in assay [9].

Take `O=C(Nc1ccc(-c2ccc3c(c2)NC(=O)/C3=C\c2ccc[nH]2)cc1)Nc1ccc(Cl)c(Cl)c1`: the growth in assay [1] is 18.8%; in [2], 40.5%; in assay [3] it was 62.6%; in [4], 16.7%; in [5], 9.81% (active); in assay [6], 35.3%. The figures for the growth in assay [7], in [8] and in assay [9] were 83.5%, 8.6% (active) and -16.8% (active), respectively.

As for `Cc1nc2sccn2c1-c1nnc(SCC(C)C)o1`, the growth in assay [1] was 59.4%; in assay [2] it was 88.7%; in assay [3] it was 102%; in assay [4], 97.6%; in assay [5], 37.5%; in [6], 82.8%. The growth in assay [8] is 98.1%; in assay [9] it was 4.49% (active).

As for `O=C(N/N=C/c1ccoc1)c1[nH]c2ccc(Br)cc2c1-c1ccccc1`, the growth in assay [1] was -74.7% (active); in assay [2] it was -90.3% (active); in assay [3] it was -96% (active); in assay [4], -83.6% (active); in [5] it was -70.3% (active); in assay [6] it was -75.8% (active). Moreover, the growth in [8] is -25.4% (active); in assay [9], -88.5% (active).

As to `C=CC[n+]1cccc2c3ccccc3ccc21`, the growth in [1] was 27%; in assay [2] it was 9.92% (active); in [3], 61.3%; in assay [4], 45.1%; in assay [5], 25.2%; in [6] it was 48.6%. Moreover, the values for the growth in [7], in assay [8] and in assay [9] were 55.7%, 20.2% and -9.82% (active), respectively.

As for `O=C(NNC(=S)NC(=O)c1ccccc1)c1ccc(OCc2nc3ccc(Cl)cc3[nH]2)cc1`, the growth is 10.2% in assay [1]; -51.8% (active) in [2]; -51.2% (active) in assay [3]; 19.8% in assay [4]; 3.67% (active) in assay [5]; -34.6% (active) in assay [6]. Moreover, the values for the growth in assay [8] and in assay [9] were -3.11% (active) and -41% (active), respectively.

As for `COc1cc(/C=C/C(=O)c2ccc(S(=O)(=O)NCCNc3nc(N(C)C)nc(N4CCOCC4)n3)cc2)cc(OC)c1OC`, the growth was 29.9% in assay [1]; -73.3% (active) in assay [2]; -56% (active) in [3]; -100% (active) in assay [4]; -96.4% (active) in [5]; -100% (active) in assay [6]. Moreover, the growth in [7], in assay [8] and in assay [9] was -100% (active) throughout.

Take `CN(C)c1ccc(/C=C/c2n(Cc3ccc4ccccc4c3)c3ccccc3[n+]2Cc2ccc3ccccc3c2)cc1`: the growth in assay [1] is -55.3% (active); in assay [2], -87.1% (active); in [3] it was -94.7% (active); in assay [4] it was -65.4% (active); in assay [5] it was -67.3% (active); in assay [6], -62.7% (active). Besides, the values for the growth in [8] and in assay [9] were -29.9% (active) and -82.2% (active), respectively.

As for `Cc1cc(=O)oc2cc(OCC(O)CNN3C(=O)c4cccc5c(N6CCN(C)CC6)ccc(c45)C3=O)ccc12` (configuration not stated), the growth in assay [1] is 109%; in assay [2] it was 113%; in assay [3], 56.9%; in assay [4] it was 84.3%; in assay [5] it was 88.6%; in assay [6], 93.5%. Besides, the figures for the growth in [7], in assay [8] and in assay [9] were 101%, 90.8% and 108%, respectively.

For the molecule `CCOc1ccc2[nH]c(=O)c(C(c3nnnn3CC3CCCO3)N3CCN(Cc4ccccc4)CC3)cc2c1` (configuration not stated), the growth was 106% in [1]; 81.7% in [2]; 99.3% in assay [3]; 98.8% in assay [4]; 92.4% in assay [5]; 78% in assay [6]. The growth is 122% in assay [7], 101% in [8] and 72.4% in assay [9].

Turning to `COc1ccc(SC2c3cc(OC)ccc3Oc3nc(N)c(C#N)c(N)c32)cc1` (configuration not stated), the growth was 77.4% in [1]; 24.5% in assay [2]; 87.5% in [3]; 69.5% in assay [4]; 49.2% in assay [5]; 78% in assay [6]. Besides, the values for the growth in [8] and in [9] were 61.2% and 98.6%, respectively.

As for `O=C(CSc1nnc(-c2ccc(-c3nc4ccc(Cl)cc4[nH]3)cc2)o1)Nc1ccccc1`, the growth in assay [1] was 93.3%; in [2], 80%; in assay [3], 17.5%; in assay [4], 0.173% (active); in [5], 33.3%; in assay [6], 5.65% (active). In addition, the figures for the growth in [7], in [8] and in assay [9] were 98.9%, 34.1% and 90.9%, respectively.

As for `Cc1ccc2c(c1)/C(=C/C(=O)c1cc3ccccc3oc1=O)C(=O)N2`, the growth in [1] was 72.8%; in assay [2], 68.8%; in assay [3], 75.5%; in assay [4], -94.7% (active); in [5], 55.9%; in assay [6], 18.9%. The results for the growth in [7], in [8] and in assay [9] were 106%, 86.9% and -69.3% (active), respectively.

With `O=C(Nc1ccc(F)cc1)Nc1nc2ccc([N+](=O)[O-])cc2s1`, the growth is -18.1% (active) in [1]; -53.2% (active) in [2]; 0.0184% (active) in [3]; 7.92% (active) in [4]; 1.6% (active) in [5]; 1.02% (active) in assay [6]. Moreover, the growth is 9.04% (active) in assay [8] and -23.4% (active) in assay [9].

In the case of `FC(F)(F)CN1CCN(CCn2c(C(F)(F)F)cc3c(Cl)ncnc32)CC1`, the growth in assay [1] was 59.3%; in [2], -27.2% (active); in [3] it was 38.7%; in [4], 11.3%; in assay [5], 25.3%; in [6], 1.79% (active). The growth in assay [8] was 70.7%; in assay [9], -64% (active).

With `CCOc1ccccc1[C@H]1C(C(=O)c2ccc(Cl)cc2)C2(N[C@@H]1c1ccccc1)C(=O)Nc1ccc(Cl)cc12` (some centres not stated), the growth in assay [1] is 19.9%; in assay [2] it was 9.4% (active); in assay [3], 24.1%; in assay [4] it was 38.1%; in [5] it was 5.27% (active); in [6], 11.1%. Besides, the values for the growth in [8] and in [9] were 24.2% and 4.39% (active), respectively.

For `CC(=O)c1ccc2c(N)c(C(=O)Nc3ccc(C(F)(F)F)cc3)sc2n1`, the growth in [1] is 18.1%; in [2] it was 43.4%; in assay [3] it was 48.1%; in [4], 80.1%; in assay [5] it was 27.8%; in [6] it was 31%. The growth in [8] was 56.7%; in assay [9], 10.6%.

For the molecule `O=C1/C(=C/C=C/c2ccco2)SC(=S)N1CC(=S)C1C=CS(=O)(=O)C1` (configuration not stated), the growth in [1] is 80.2%; in [2], 88.1%; in assay [3] it was 96.7%; in [4], 76.9%; in [5], 27.9%; in [6], 83.4%. Further, the values for the growth in assay [7], in assay [8] and in [9] were 103%, 89.4% and -16.5% (active), respectively.

With `Nc1ccc(-c2ccc3ncnc(N4CCc5cc(F)c(Cl)cc54)c3c2)cn1`, the growth in assay [1] was 10.7%; in assay [2], -9.19% (active); in assay [3], 28%; in assay [4], 55.8%; in [5] it was 8.53% (active); in [6] it was -52.9% (active). Further, the results for the growth in assay [7], in assay [8] and in assay [9] were 38.2%, 35.6% and -78% (active), respectively.

Take `COc1ccc2[nH]c(=O)c(CSc3ccccc3Nc3nccc(-c4ccc5c(c4)OCO5)n3)cc2c1`: the growth was 52% in assay [1]; 67.3% in [2]; 74.5% in assay [3]; 106% in assay [4]; 68.2% in [5]; 70% in assay [6]. Further, the growth in [8] is 89.7%; in assay [9], 66.5%.

For `CC(C)(C)c1cc(-c2cc(-c3ccccc3)[nH]c(=O)c2C#N)cc(C(C)(C)C)c1`, the growth in [1] is 36.4%; in [2], -3.78% (active); in assay [3], 56.9%; in assay [4], 66.1%; in assay [5] it was 71.8%; in [6], -35% (active). Besides, the growth was 59.8% in [7], 81.3% in [8] and 37.8% in [9].

In the case of `O=C(Nc1nc2ccc([N+](=O)[O-])cc2s1)Nc1ccc(Cl)cc1Cl`, the growth is 20.7% in assay [1]; 65.3% in [2]; 60.3% in assay [3]; 75.9% in assay [4]; 36% in assay [5]; 22.5% in [6]. The growth in assay [7] is 69.4%; in assay [8], 60.2%; in assay [9] it was 29.1%.

For the molecule `OCCn1cc(-c2nc3ccc4[nH]ncc4c3c3c2CCCC3)cn1`, the growth is 43.5% in assay [1]; 30.5% in assay [2]; 12.4% in [3]; 21.6% in [4]; 39.3% in assay [5]; 24% in assay [6]. The growth in assay [7] was 54%; in assay [8], 18.8%; in assay [9], 3.83% (active).

Source of the values: PubChem BioAssay (NCI).
